# About 13,000 (27%) of roughly 48,000 compounds showed an effect of 50% or more. This is one part of the list.
# System: Wolbachia pipientis
# Assay: Anti-Wolbachia Cell-Based Screen
# Assay type: functional
# Parameters: scale not given: in the data most compounds retested in dose-response had high values
# Conditions: 5 µM
row,Structure (SMILES),Percent Effect
1,O=C(NCc1ccc(C(=O)N2CCCC2)cc1)c1cn2c(n1)CNCC2,-4.939%
2,O=C(NCCNc1cncc(Br)c1)c1ccc(O)cc1,-0.2825%
3,Cc1cc(C(=O)N2C[C@@H]3COC[C@]3(c3nnc(C)o3)C2)on1,27.9%
4,O=C(NCc1ccccc1)N1CCn2c(Cn3cccn3)cnc2C1,-1.854%
5,NC(=O)c1ccc(CN2CCCC(O)C2)cc1 (centres undefined),1.38%
6,O=C(Cn1ccnc1)N1C[C@@H]2CC[C@H](Oc3ccccc3F)[C@@H]2C1,91.22%
7,O=C(O)Cc1cccc(-n2ccnc2-c2ccc(Cl)s2)c1,1.594%
8,CCC(OC)C(=O)NCc1cc2n(n1)CCCN(C1CCCCC1)C2 (centres undefined),113.3%
9,COCC1CC2(CCN(Cc3ccc(C)o3)CC2)CN1C(C)C.O=C(O)C(F)(F)F.O=C(O)C(F)(F)F (centres undefined),100.3%
10,COc1ccc(OC)c(S(=O)(=O)NC(=O)C(C)OC)c1 (centres undefined),1.842%
11,CCCn1nc(C(=O)NCc2nnc3n2CCC3)ccc1=O,10.17%
12,NC(=O)c1ccc(CN2CCCC(N3CCCC3)C2)cc1 (centres undefined),-7.606%
13,CC(=O)N1CC[C@H](c2nc3cc(C)ccc3o2)C1,-3.722%
14,CC(C)(C)n1cc(C(=O)N2CCN(Cc3ccccc3F)CC2)cn1,-9.517%
15,CCNc1ncc(C(=O)NCCc2ccc(C)c(C)c2)cn1,-6.077%
16,CC(C)Cc1cc(C(=O)O)nc2[nH]c(=O)[nH]c(=O)c12,118.2%
17,c1ccc2c(Cc3nnc([C@H]4CCN(C5CCOCC5)C4)o3)c[nH]c2c1,1.602%
18,CN1CCN(CC2CC2)C(=O)c2cnc(N3CC[C@@H](O)C3)nc21,-2.603%
19,COC1CCC(N(C)c2ccnc(N(C)C)n2)CC1 (centres undefined),2.902%
20,CCNC(=O)N(C)C(c1cccnc1)C(C)C (centres undefined),-2.757%
21,CCc1ccc(C(=O)N2CCC3(CCC(=O)N(CCN(C)C)C3)CC2)[nH]1,-7.538%
22,Cc1nc(-c2ccccc2)nc2c1CCN(Cc1nccn1C)CC2,118.4%
23,N#Cc1c(Cl)nsc1N1CCN(CC2CCCCC2)CC1,3.475%

row,Structure (SMILES),Percent Effect
1,CC(C)N1CCn2c(COCC3CCOCC3)cnc2C1C.O=C(O)C(F)(F)F (centres undefined),6.159%
2,CCn1c(N)nc2cc(C(=O)N3Cc4ccccc4C3)cnc21,-3.386%
3,O=S(=O)(c1c(Cl)nc2sccn12)N1CCCC2(CCNC2)C1 (centres undefined),-7.424%
4,CCN1C[C@@H]2CN(C(=O)c3cccn3C)C[C@@H]2C1=O,-32.3%
5,CN(C)C(=O)[C@@H]1C[C@@H]2CCN(C3CCOCC3)C[C@H]2O1.O=C(O)C(F)(F)F,104.8%
6,CCc1nc(C)cc(N2CCCC(C(=O)c3ccc(OC)cc3C)C2)n1 (centres undefined),-51.86%
7,CCN(C(=O)c1nc2c(s1)CCCN2C)C(C)C,108.3%
8,CCc1nc(C)c([C@H]2CN(C)C[C@@H]2C(=O)Nc2ccc(OC)nc2)[nH]1,6.695%
9,CN(C)C(=O)CO[C@H]1CO[C@@]2(CCN(Cc3ccoc3)C2)C1,-7.87%
10,Cc1cnn(CC2CCCN2C(=O)CCc2ccncc2)c1 (centres undefined),138.1%
11,CC1CN(C)CCN1C(=O)c1cnc2c(cnn2C2CCCC2)c1 (centres undefined),101.7%
12,Cc1nc(NC(=O)OC(C)(C)C)sc1C(=O)O,0.0995%
13,O=C(NC1CCCN(c2ccccc2F)C1)c1ccon1 (centres undefined),18.57%
14,Cn1nnc2cc(C(=O)NS(=O)(=O)c3cccc(C#N)c3)ccc21,-4.102%
15,O=C(Cn1ccc(=O)cc1)N1C[C@H]2CC[C@@H]1CN(c1ncccn1)C2,-6.945%
16,CC(C)Cc1noc(CN2CCC(C(=O)NCC3CCCO3)CC2)n1 (centres undefined),11.96%
17,CN(C)CCN1CCc2ncc(CN(C)Cc3ccco3)n2CC1,24.09%
18,Cc1cc(C(=O)N[C@H]2CC[C@@]3(CCC(=O)N3CC3CC3)CC2)no1,-41.45%
19,COCC(=O)N1CCCC(C(=O)NCc2cc(CC(C)C)on2)C1 (centres undefined),3.91%
20,CCN(CC)C(CNS(=O)(=O)NCc1ccccc1)c1ccco1 (centres undefined),-8.171%
21,CN(C(=O)CN1CCCc2cc(F)cc(F)c21)c1ccccc1,-11.45%
22,Cc1nonc1N1CCN(Cc2nc(CC3CC3)no2)CC1,-9.131%
23,CCC[C@H]1CN(c2nc(CO)cs2)C[C@@H]1NC(=O)C1CCC1,94.3%

row,Structure (SMILES),Percent Effect
1,CN1CCC(N(Cc2ccccc2F)C(=O)NCc2ccncc2)CC1,10.43%
2,Cc1ncnc2c1CCN(Cc1ccc3c(c1)OCO3)CC2.O=C(O)C(F)(F)F,-11%
3,CC(C)C[C@H](NC(=O)CNC(=O)OC(C)(C)C)C(=O)OC(C)(C)C,3.003%
4,N#Cc1ccc(CNC2CCN(CCc3ccncc3)CC2)cc1,-19.98%
5,CC(Nc1cccc(COCc2ccco2)c1)C(=O)NC(N)=O (centres undefined),118%
6,Cc1noc([C@@H]2C[C@H]3OCC[C@H]3N(S(=O)(=O)c3ccccc3)C2)n1,116%
7,CC(=O)N1CCN(Cc2c(C)sc3ccccc23)CC(O)C1 (centres undefined),-5.1%
8,Cc1cnc(C(=O)N2CC[C@H]3[C@@H]2CCC(=O)N3c2cccnc2)cn1.O=C(O)C(F)(F)F,0.08604%
9,CC1(C)CCN1C(=O)c1cc(F)cc2[nH]cnc12,96.75%
10,COc1ccc(C(C)N(C)Cc2c(C(C)(C)C)[nH]c3ncccc23)cc1 (centres undefined),103.1%
11,COCCN(Cc1ccoc1)C(=O)c1ccccn1,112.1%
12,CCc1ccc(C(=O)NC2CCN(c3ccn(C)n3)C2)o1 (centres undefined),-10.19%
13,CC(C)N(C)[C@@H]1CCN(S(C)(=O)=O)[C@H]1Cc1ccccc1,103.5%
14,CS(=O)(=O)NC[C@]12COC[C@H]1CN(C(=O)c1ccncn1)C2,0.7032%
15,N#Cc1c(F)cccc1NCCCOCC1CCOC1 (centres undefined),-17.11%
16,Cc1ccc(C(=O)NC(CN2CCCC2)c2ccccc2)c(=O)[nH]1 (centres undefined),-7.426%
17,Cc1noc([C@@H]2CC[C@@H]3[C@@H](CCN3S(=O)(=O)c3cccnc3)O2)n1.O=C(O)C(F)(F)F,4.369%
18,CN(CCCNC(=O)NCc1ccncc1)CC(F)(F)F,-10.78%
19,COc1ccccc1N1CCC(CNS(=O)(=O)c2cccc(C#N)c2)C1 (centres undefined),87.58%
20,O=C1CC(c2ccc(C(=O)O)cc2)c2ncn(-c3cccc(Cl)c3)c2N1 (centres undefined),-0.6524%
21,Cc1cc(-c2noc(C3CCS(=O)(=O)C3)n2)ccc1F (centres undefined),-6.108%
22,CC(=O)NC1CCCN(C(=O)CNc2cc(Cl)cc(Cl)c2)C1 (centres undefined),-7.422%
23,CC(NC(=O)NCCCn1cncn1)c1ccccc1Cl (centres undefined),-1.417%

# Reference: ChEMBL document CHEMBL3988442, “University of Dundee, Small-Polar-MMV Screening Library” (2021)
